# Measurements: article PMC7862700, “An all-to-all approach to the identification of sequence-specific readers for epigenetic DNA modifications on cytosine”
# Tests used:
# Experiment in all cases: DAPPL (digital affinity profiling via proximity ligation, sequencing); 10 mM Tris-HCl pH 7.5, 50 mM NaCl, 1 mM DTT, 4% glycerol, room temperature, 30 min; GST-TFs on glutathione beads, 16-mer random dsDNA library, 0.1% formaldehyde crosslink after washing; high values mean tight binding
# [1] = biological target: T1, FLI1 (Homo sapiens, UniProt Q01543 1-452); conditions: protein: recombinant; tags: N-terminal GST; dsDNA, one strand shown
# T1 sequence: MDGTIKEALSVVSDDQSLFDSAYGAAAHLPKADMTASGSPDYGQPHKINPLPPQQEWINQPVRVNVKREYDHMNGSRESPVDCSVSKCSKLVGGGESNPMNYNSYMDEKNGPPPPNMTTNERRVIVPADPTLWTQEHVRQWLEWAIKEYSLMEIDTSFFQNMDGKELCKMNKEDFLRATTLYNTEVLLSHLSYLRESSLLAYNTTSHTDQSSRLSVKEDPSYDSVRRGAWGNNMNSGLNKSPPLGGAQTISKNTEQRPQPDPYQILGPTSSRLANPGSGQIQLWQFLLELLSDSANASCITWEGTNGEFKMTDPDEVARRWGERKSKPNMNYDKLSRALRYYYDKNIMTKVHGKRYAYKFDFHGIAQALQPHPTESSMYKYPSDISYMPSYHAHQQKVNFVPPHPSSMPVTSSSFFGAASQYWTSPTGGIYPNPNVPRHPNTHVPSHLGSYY
# How it was run: (§1)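 A tag-only sample was pooled with DNA-barcoded human transcription factors that had been expressed in yeast as GST fusions and captured on glutathione beads. The pools were incubated for 30 min at room temperature with 200 nmole of a random double-stranded 16-mer DNA library in Tris/NaCl/DTT/glycerol buffer, then washed, crosslinked with 0.1% formaldehyde, proximity-ligated (BsaI/T4 ligase, 1 h, 37 °C), PCR-amplified and sequenced on an Illumina NextSeq500. Binding signal is each hexamer's read frequency for a factor divided by its frequency for the tag-only sample.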
# [2] = biological target: T2, ELK1 (Homo sapiens, UniProt P19419 1-428); conditions: protein: recombinant; tags: N-terminal GST; dsDNA, one strand shown
# T2 sequence: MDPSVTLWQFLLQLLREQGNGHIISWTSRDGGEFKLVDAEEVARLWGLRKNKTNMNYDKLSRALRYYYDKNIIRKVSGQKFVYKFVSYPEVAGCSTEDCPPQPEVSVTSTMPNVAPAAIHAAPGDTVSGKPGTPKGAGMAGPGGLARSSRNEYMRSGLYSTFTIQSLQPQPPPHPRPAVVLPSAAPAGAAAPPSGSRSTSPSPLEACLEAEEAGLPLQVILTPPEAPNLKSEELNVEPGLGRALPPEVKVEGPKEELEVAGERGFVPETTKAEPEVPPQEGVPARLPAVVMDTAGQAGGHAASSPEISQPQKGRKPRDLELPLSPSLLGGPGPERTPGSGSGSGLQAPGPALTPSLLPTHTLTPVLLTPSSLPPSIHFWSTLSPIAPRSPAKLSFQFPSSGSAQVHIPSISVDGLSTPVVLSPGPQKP
# How it was run: as §1
# [3] = biological target: T3, GABPA (Homo sapiens, UniProt Q06546 1-454); conditions: protein: recombinant; tags: N-terminal GST; dsDNA, one strand shown
# T3 sequence: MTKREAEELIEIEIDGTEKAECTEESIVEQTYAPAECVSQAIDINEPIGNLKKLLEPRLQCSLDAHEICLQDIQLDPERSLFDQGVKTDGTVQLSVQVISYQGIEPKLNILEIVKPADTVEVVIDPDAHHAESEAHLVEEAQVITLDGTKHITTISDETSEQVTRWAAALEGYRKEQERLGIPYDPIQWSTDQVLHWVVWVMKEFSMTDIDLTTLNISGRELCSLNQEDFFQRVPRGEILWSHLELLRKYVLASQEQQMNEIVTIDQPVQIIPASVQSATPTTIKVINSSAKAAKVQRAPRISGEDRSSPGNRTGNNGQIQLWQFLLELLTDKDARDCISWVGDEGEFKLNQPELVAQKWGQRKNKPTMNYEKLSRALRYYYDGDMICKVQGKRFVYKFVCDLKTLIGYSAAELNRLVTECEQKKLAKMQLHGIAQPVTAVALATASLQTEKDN
# How it was run: as §1
# [4] = biological target: T4, ERG (Homo sapiens, UniProt P11308 1-479); conditions: protein: recombinant; tags: N-terminal GST; dsDNA, one strand shown
# T4 sequence: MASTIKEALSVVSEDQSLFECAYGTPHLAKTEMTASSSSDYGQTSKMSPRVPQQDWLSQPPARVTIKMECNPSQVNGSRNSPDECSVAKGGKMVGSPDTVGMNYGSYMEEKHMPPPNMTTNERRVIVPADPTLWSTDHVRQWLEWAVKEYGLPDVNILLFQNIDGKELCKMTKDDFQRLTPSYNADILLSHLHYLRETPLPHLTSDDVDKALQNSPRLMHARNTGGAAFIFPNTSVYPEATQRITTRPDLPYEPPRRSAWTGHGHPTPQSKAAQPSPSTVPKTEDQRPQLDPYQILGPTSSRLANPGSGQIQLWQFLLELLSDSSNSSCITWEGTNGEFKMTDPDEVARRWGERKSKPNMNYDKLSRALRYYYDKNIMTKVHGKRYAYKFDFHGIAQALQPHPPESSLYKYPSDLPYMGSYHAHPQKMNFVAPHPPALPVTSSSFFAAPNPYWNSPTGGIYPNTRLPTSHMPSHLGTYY
# How it was run: as §1
# [5] = biological target: ELF1 (Homo sapiens, UniProt P32519 1-619); conditions: protein: recombinant; tags: N-terminal GST; dsDNA, one strand shown
# How it was run: as §1
# [6] = biological target: T5, EHF (Homo sapiens, UniProt Q9NZC4 1-300); conditions: protein: recombinant; tags: N-terminal GST; dsDNA, one strand shown
# T5 sequence: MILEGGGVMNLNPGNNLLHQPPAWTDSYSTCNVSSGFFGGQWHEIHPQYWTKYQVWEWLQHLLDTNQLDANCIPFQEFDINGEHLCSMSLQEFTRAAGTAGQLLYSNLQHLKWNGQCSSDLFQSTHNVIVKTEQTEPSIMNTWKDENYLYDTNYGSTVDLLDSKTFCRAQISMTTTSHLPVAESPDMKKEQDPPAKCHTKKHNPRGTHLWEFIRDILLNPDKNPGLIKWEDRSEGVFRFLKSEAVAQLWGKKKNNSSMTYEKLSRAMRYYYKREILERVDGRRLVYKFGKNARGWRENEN
# How it was run: as §1
# [7] = biological target: SPI1 (Homo sapiens, UniProt P17947 1-270); conditions: protein: recombinant; tags: N-terminal GST; dsDNA, one strand shown
# How it was run: as §1
# [8] = biological target: SPIB (Homo sapiens, UniProt Q01892 1-262); conditions: protein: recombinant; tags: N-terminal GST; dsDNA, one strand shown
# How it was run: as §1
# [9] = biological target: T6, ELK3 (Homo sapiens, UniProt P41970 1-407); conditions: protein: recombinant; tags: N-terminal GST; dsDNA, one strand shown
# T6 sequence: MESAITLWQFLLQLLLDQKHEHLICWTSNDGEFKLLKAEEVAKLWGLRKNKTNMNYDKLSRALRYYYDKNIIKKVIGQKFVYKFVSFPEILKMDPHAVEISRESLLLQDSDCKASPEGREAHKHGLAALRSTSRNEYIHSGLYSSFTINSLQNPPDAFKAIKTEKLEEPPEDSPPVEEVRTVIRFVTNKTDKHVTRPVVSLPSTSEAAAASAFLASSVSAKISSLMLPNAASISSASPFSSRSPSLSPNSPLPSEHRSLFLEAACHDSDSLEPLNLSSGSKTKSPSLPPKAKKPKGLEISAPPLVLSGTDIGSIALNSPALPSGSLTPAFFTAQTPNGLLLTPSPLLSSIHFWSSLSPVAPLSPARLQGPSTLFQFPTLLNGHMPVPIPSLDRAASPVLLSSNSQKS
# How it was run: as §1
# [10] = biological target: T7, FEV (Homo sapiens, UniProt Q99581 1-238); conditions: protein: recombinant; tags: N-terminal GST; dsDNA, one strand shown
# T7 sequence: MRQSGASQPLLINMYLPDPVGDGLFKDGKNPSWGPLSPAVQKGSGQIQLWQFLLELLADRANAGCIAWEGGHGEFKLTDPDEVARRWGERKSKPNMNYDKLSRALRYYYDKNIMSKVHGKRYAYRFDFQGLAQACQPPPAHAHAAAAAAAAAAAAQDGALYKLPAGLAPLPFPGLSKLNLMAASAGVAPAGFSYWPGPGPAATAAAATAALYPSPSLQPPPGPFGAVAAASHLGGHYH
# How it was run: as §1
# [11] = biological target: ETV5 (Homo sapiens, UniProt P41161 1-510); conditions: protein: recombinant; tags: N-terminal GST; dsDNA, one strand shown
# How it was run: as §1
# [12] = biological target: HSF1 (Homo sapiens, UniProt Q00613 1-529); conditions: protein: recombinant; tags: N-terminal GST; chain copies: 3; dsDNA, one strand shown
# How it was run: as §1
# [13] = biological target: T8, SPIC (Homo sapiens, UniProt Q8N5J4 1-248); conditions: protein: recombinant; tags: N-terminal GST; dsDNA, one strand shown
# T8 sequence: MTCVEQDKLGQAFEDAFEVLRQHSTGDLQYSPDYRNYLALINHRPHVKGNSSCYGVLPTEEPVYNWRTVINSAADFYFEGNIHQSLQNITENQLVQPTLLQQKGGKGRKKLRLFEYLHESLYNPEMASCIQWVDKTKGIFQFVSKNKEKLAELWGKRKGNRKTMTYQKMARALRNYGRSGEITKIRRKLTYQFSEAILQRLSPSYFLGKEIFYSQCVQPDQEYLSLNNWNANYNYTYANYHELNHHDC
# How it was run: as §1
# [14] = biological target: ELF4 (Homo sapiens, UniProt Q99607 1-663); conditions: protein: recombinant; tags: N-terminal GST; dsDNA, one strand shown
# How it was run: as §1
# [15] = biological target: T9, ELK4 (Homo sapiens, UniProt P28324-2 1-405); conditions: protein: recombinant; tags: N-terminal GST; dsDNA, one strand shown
# T9 sequence: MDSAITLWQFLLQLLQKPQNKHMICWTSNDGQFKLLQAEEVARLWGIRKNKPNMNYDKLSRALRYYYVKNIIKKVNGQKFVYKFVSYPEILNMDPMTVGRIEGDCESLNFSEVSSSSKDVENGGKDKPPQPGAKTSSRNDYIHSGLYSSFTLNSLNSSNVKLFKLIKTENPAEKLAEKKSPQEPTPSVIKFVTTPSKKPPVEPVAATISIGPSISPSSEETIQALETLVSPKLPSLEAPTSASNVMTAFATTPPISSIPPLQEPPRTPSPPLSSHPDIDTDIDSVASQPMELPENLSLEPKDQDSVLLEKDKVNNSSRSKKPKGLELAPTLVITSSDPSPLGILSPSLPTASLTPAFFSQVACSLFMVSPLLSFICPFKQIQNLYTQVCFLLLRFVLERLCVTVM
# How it was run: as §1
# [16] = biological target: T10, ETV2 (Homo sapiens, UniProt O00321 1-342); conditions: protein: recombinant; tags: N-terminal GST; dsDNA, one strand shown
# T10 sequence: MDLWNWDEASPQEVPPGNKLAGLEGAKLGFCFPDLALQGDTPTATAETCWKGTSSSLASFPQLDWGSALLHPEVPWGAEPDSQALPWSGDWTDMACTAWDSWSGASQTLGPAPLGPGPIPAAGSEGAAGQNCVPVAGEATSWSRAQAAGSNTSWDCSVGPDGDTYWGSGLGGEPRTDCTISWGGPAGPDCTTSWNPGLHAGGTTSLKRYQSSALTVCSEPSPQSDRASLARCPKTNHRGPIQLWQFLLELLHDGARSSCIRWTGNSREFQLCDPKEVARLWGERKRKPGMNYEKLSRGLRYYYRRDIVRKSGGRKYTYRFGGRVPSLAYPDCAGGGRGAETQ
# How it was run: as §1
# [17] = biological target: T11, ELF3 (Homo sapiens, UniProt P78545 1-371); conditions: protein: recombinant; tags: N-terminal GST; dsDNA, one strand shown
# T11 sequence: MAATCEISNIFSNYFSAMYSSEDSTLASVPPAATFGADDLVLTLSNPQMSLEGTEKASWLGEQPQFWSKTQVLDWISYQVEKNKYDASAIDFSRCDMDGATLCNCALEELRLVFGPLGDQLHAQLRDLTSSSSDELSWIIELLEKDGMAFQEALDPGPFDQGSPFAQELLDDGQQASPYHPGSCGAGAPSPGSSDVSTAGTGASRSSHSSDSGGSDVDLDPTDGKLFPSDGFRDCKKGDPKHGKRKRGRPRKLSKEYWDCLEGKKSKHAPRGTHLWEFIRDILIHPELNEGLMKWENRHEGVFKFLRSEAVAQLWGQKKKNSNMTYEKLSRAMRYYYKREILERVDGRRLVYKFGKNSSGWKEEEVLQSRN
# How it was run: as §1
# [18] = biological target: CRX (Homo sapiens, UniProt O43186 1-299); conditions: protein: recombinant; tags: N-terminal GST; dsDNA, one strand shown
# How it was run: as §1
# [19] = biological target: ETV1 (Homo sapiens, UniProt P50549 1-477); conditions: protein: recombinant; tags: N-terminal GST; dsDNA, one strand shown
# How it was run: as §1
# ELF1, sequence (P32519 whole entry): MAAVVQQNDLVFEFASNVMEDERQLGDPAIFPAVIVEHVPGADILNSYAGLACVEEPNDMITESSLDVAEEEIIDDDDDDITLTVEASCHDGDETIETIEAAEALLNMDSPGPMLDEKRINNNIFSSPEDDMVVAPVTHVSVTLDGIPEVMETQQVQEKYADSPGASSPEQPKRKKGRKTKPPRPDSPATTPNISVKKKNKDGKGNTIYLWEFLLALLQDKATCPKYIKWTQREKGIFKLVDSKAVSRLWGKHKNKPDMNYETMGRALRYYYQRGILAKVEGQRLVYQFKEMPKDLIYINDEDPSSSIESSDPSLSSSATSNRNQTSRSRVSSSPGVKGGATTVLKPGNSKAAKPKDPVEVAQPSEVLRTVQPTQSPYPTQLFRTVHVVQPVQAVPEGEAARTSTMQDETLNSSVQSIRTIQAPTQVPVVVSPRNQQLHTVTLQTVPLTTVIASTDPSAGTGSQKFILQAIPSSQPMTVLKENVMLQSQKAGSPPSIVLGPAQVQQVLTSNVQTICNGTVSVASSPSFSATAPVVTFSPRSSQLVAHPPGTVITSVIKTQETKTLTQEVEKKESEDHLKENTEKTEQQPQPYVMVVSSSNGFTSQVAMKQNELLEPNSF
# HSF1, sequence (Q00613 whole entry): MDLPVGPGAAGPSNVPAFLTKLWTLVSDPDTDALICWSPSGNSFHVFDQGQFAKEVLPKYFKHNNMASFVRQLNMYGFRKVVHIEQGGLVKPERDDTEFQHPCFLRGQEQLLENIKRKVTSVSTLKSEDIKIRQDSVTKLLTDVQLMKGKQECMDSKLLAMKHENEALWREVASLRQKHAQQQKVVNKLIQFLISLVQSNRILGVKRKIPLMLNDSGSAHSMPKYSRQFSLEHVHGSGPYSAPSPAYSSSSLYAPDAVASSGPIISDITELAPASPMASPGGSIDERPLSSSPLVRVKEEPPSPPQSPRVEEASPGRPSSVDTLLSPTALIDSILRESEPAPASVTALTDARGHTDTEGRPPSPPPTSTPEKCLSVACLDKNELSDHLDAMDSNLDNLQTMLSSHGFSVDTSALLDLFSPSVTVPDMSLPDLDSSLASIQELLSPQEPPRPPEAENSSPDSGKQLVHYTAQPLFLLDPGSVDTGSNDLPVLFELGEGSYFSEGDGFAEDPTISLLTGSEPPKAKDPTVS
# ELF4, sequence (Q99607 whole entry): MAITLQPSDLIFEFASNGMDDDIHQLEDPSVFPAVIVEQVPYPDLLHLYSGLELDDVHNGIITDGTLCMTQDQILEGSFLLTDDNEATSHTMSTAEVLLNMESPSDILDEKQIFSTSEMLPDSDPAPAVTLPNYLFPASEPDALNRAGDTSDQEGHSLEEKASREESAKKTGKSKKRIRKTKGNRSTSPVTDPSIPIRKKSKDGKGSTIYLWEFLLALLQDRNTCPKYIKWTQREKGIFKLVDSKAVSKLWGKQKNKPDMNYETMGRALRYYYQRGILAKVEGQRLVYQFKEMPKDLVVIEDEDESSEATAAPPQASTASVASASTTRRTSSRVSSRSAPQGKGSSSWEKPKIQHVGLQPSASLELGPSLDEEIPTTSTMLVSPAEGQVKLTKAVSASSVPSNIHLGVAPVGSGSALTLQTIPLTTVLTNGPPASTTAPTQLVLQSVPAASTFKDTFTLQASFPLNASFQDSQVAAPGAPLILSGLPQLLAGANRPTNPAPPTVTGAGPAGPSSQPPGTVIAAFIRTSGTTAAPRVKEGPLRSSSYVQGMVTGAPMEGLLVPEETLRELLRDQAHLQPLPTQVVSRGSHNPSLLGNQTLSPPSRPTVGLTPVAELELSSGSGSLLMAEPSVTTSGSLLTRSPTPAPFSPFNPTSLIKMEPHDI
# ETV5, sequence (P41161 whole entry): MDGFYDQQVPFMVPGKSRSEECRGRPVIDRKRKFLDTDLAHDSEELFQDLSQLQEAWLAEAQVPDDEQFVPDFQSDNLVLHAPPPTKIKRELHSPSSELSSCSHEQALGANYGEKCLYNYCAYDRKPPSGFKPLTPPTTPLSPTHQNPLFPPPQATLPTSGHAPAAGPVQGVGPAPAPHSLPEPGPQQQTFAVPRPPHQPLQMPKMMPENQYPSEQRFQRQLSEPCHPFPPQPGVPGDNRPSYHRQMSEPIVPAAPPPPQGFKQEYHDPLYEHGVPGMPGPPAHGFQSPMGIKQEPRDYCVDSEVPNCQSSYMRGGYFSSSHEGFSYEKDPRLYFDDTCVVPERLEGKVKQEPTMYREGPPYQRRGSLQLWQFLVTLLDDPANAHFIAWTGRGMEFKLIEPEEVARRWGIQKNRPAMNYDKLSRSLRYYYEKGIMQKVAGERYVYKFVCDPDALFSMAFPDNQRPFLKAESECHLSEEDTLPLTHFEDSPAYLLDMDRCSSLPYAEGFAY
# CRX, sequence (O43186 whole entry): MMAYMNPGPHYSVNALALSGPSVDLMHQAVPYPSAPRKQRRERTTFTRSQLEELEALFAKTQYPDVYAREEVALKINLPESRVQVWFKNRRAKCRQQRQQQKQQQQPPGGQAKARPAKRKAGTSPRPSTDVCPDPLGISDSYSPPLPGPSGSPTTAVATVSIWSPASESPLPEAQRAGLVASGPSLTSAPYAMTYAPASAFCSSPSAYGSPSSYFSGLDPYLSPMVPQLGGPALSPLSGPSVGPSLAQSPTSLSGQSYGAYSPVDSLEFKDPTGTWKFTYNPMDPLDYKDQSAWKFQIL
# ETV1, sequence (P50549 whole entry): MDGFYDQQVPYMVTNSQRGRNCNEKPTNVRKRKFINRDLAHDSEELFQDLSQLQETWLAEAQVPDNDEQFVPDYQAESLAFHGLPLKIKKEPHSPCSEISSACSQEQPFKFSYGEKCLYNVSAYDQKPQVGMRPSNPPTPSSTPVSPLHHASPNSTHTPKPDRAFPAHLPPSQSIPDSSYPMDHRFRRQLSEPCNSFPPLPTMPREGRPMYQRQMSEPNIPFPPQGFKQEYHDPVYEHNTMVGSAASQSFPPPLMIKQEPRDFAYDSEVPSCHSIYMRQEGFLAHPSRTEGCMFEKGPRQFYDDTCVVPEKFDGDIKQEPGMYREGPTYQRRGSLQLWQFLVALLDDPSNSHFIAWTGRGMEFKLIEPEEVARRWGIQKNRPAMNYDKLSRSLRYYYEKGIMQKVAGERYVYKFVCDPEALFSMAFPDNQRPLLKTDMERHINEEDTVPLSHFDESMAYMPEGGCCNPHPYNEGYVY
# SPIB, sequence (Q01892 whole entry): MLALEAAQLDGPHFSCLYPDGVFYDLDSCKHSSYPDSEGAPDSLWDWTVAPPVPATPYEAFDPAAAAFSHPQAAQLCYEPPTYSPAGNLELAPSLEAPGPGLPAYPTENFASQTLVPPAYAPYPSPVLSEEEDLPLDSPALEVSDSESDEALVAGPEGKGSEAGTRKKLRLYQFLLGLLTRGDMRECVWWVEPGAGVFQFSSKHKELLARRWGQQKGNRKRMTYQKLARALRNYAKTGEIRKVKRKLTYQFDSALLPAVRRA
sequence,measurement,setting,value
CTTATA,binding signal,[1],"1.3 fold enrichment (6-mer frequency, TF over GST control)"
same,binding signal,[2],"1.33 fold enrichment (6-mer frequency, TF over GST control)"
same,binding signal,[3],"1.41 fold enrichment (6-mer frequency, TF over GST control)"
same,binding signal,[4],"1.28 fold enrichment (6-mer frequency, TF over GST control)"
same,binding signal,[5],"1.33 fold enrichment (6-mer frequency, TF over GST control)"
same,binding signal,[6],"1.4 fold enrichment (6-mer frequency, TF over GST control)"
same,binding signal,[7],"1.43 fold enrichment (6-mer frequency, TF over GST control)"
same,binding signal,[8],"1.39 fold enrichment (6-mer frequency, TF over GST control)"
same,binding signal,[9],"1.29 fold enrichment (6-mer frequency, TF over GST control)"
same,binding signal,[10],"1.31 fold enrichment (6-mer frequency, TF over GST control)"
same,binding signal,[11],"1.29 fold enrichment (6-mer frequency, TF over GST control)"
same,binding signal,[12],"1.65 fold enrichment (6-mer frequency, TF over GST control)"
same,binding signal,[13],"1.34 fold enrichment (6-mer frequency, TF over GST control)"
same,binding signal,[14],"1.32 fold enrichment (6-mer frequency, TF over GST control)"
same,binding signal,[15],"1.38 fold enrichment (6-mer frequency, TF over GST control)"
same,binding signal,[16],"1.15 fold enrichment (6-mer frequency, TF over GST control)"
same,binding signal,[17],"1.37 fold enrichment (6-mer frequency, TF over GST control)"
same,binding signal,[18],"2.27 fold enrichment (6-mer frequency, TF over GST control)"
same,binding signal,[19],"1.49 fold enrichment (6-mer frequency, TF over GST control)"
